Source: PubChem BioAssay AID488893 (Broad Institute, 2010)
Results with a measured potency or affinity are listed apart. Activity calls are given as the source filed them.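 The calls were made as follows: active = falling signal whose fitted half-maximal dose is at most ten times the top valid tested dose; inconclusive = flat curve with 30 to 70% inhibition, or poor fit; inactive = the rest, including changes in the wrong direction.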

assay: Candida albicans growth inhibition, compound alone, dose response, counter-screen for antifungal drug resistance project, CaCi-2 strain, Alamar Blue, dry powder, set 2 (AID 488893); conditions: C. albicans CaCi-2 (fluconazole-resistant clinical isolate) growth, Alamar Blue fluorescence, 48 h; series mostly up to 26 µM

Question: For `O=C(c1ccc(Cl)nc1)N1CCN(c2ccnc3cc(Cl)ccc23)CC1`, which outcome is on record?
Answer: Its outcome is “inactive”.

Question: For `O=C(O)Cn1nc(-c2ccccc2)c2ccccc21`, which outcome is on record?
Answer: The outcome was “inactive”.

Question: For `O=C(c1ccc(Cl)cc1)N1CCN(c2ccncc2)CC1`, which outcome is on record?
Answer: Its outcome is “inactive”.

Question: With `N#Cc1ccc(N2CCN(C(=O)c3ccc(Cl)cc3)CC2)nc1` as the molecule, how does the outcome read?
Answer: The outcome was “inactive”.

Question: Which outcome does the source give for `O=C(c1ccc(Cl)cc1)N1CCN(c2cccnc2)CC1` here?
Answer: The outcome was “inactive”.

Question: For `CCCC(=O)N1CCN(c2ccnc3cc(Cl)ccc23)CC1`, which outcome is on record?
Answer: Its outcome is “inactive”.

Question: With `O=C(c1ccc(Cl)cc1)N1CCN(c2ccccn2)CC1` as the molecule, how does the outcome read?
Answer: The outcome was “inactive”.

Question: Which outcome does the source give for `O=C(c1ccccc1Cl)N1CCN(c2ccnc3cc(Cl)ccc23)CC1` here?
Answer: Its outcome is “inactive”.

Question: With `O=C(c1ccc(Cl)cn1)N1CCN(c2ccnc3cc(Cl)ccc23)CC1` as the molecule, how does the outcome read?
Answer: The outcome was “inactive”.

Question: With `O=C(c1ccc(Cl)cc1)N1CCN(c2ncnc3nc[nH]c23)CC1` as the molecule, how does the outcome read?
Answer: The outcome was “inactive”.

Question: With `O=C(c1ccc(Cl)cc1)N1CCN(c2ccnc3cc(Cl)ccc23)CC1` as the molecule, how does the outcome read?
Answer: Its outcome is “inactive”.

Question: For `O=C(c1cccc(Cl)c1)N1CCN(c2ccnc3cc(Cl)ccc23)CC1`, which outcome is on record?
Answer: The outcome was “inactive”.

Question: For `O=C(C1CCC1)N1CCN(c2ccnc3cc(Cl)ccc23)CC1`, which outcome is on record?
Answer: The outcome was “inactive”.

Question: Which outcome does the source give for `CC(C)CC(=O)N1CCN(c2ccnc3cc(Cl)ccc23)CC1` here?
Answer: The outcome was “inactive”.

Question: With `Cc1cc(N2CCN(C(=O)c3ccc(Cl)cc3)CC2)c2ccccc2n1` as the molecule, how does the outcome read?
Answer: The outcome was “inactive”.

Question: Which outcome does the source give for `O=C(c1ccc(Cl)cc1)N1CCCN(c2ccnc3cc(Cl)ccc23)CC1` here?
Answer: Its outcome is “inactive”.

Question: Which outcome does the source give for `O=C(C1CCCC1)N1CCN(c2ccnc3cc(Cl)ccc23)CC1` here?
Answer: The outcome was “inactive”.

Question: With `COc1ccc2c(N3CCN(C(=O)c4ccc(Cl)cc4)CC3)ccnc2c1` as the molecule, how does the outcome read?
Answer: The outcome was “inactive”.

Question: With `O=C(c1ccc(Cl)cc1)C1CCN(c2ccnc3cc(Cl)ccc23)CC1` as the molecule, how does the outcome read?
Answer: The outcome was “inactive”.

Question: With `COc1ccnc(N2CCN(C(=O)c3ccc(Cl)cc3)CC2)c1` as the molecule, how does the outcome read?
Answer: The outcome was “inactive”.

Question: Which outcome does the source give for `Cc1cc(N2CCN(C(=O)c3ccc(Cl)cc3)CC2)c2ccc(F)cc2n1` here?
Answer: Its outcome is “inactive”.

Question: Which outcome does the source give for `CC(C)C(=O)N1CCN(c2ccnc3cc(Cl)ccc23)CC1` here?
Answer: Its outcome is “inactive”.

Question: With `O=C(c1ccc(Cl)cc1)N1CCN(c2ccnc3ccccc23)CC1` as the molecule, how does the outcome read?
Answer: Its outcome is “inactive”.

Question: With `CC1CN(c2ccnc3cc(Cl)ccc23)CCN1C(=O)c1ccc(Cl)cc1` (stereo unspecified) as the molecule, how does the outcome read?
Answer: Its outcome is “inactive”.

Question: For `O=C(c1ccc(Cl)cc1)N1CCNCC1`, which outcome is on record?
Answer: Its outcome is “inactive”.

Question: With `O=C(C1CCCCC1)N1CCN(c2ccnc3cc(Cl)ccc23)CC1` as the molecule, how does the outcome read?
Answer: The outcome was “inactive”.

Question: With `O=C(c1ccc(Cl)cc1)N1CCN(c2ncnc3ccccc23)CC1` as the molecule, how does the outcome read?
Answer: Its outcome is “inactive”.

Question: With `O=C(Nc1ccc(Cl)cc1)N1CCN(c2ccnc3cc(Cl)ccc23)CC1` as the molecule, how does the outcome read?
Answer: Its outcome is “inactive”.

Question: Which outcome does the source give for `COc1cccc2c(N3CCN(C(=O)c4ccc(Cl)cc4)CC3)cc(C)nc12` here?
Answer: Its outcome is “inactive”.

Question: For `Clc1ccc2c(N3CCNCC3)ccnc2c1`, which outcome is on record?
Answer: The outcome was “inactive”.

Question: With `O=C(c1ccc(Cl)cc1)N1CCN(c2ccnc3ccc(Cl)cc23)CC1` as the molecule, how does the outcome read?
Answer: Its outcome is “inactive”.
